About 100 (2.8%) of roughly 3,600 compounds were called active.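 How the source made its calls: active means inhibition above 30% at one or more concentrations, seen consistently on every test date; inconclusive means results that disagree between repeat test dates; inactive means the rest.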 The list is a sample of the results.

This experiment can be described thus: GST-antibody interaction or FRET quenching – biochemical, TR-FRET, artefact control for Vif-APOBEC3G degradation inhibitor project, dose response (AID 1117362).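 Further: biotinylated GST protein used in place of GST-Vif 1-94 and biotin-A3G peptide; detects fluorescence quenchers or blockers of GST binding to anti-GST antibody.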 To be noted: TR-FRET counter screen, biotin-GST/anti-GST signal; series mostly up to 100 µM.
As a reminder, the IC50 is the concentration that inhibits the measured activity by half. As for `CCOC(=O)Cc1cc(=O)n2[nH]c(C)cc2n1`, the IC50 entry was “inactive”.

As to `CN(CC(=O)Nc1cccc(F)c1)C(=O)c1cccc(-n2cccc2)c1`, the IC50 result is “inactive”.

Regarding `Cc1ccc(C(=O)Nc2ccc(O)c(C(=O)O)c2)o1`, the IC50 entry was “inactive”.

Regarding `COc1cccc(C(C#N)N2CCCCC2)c1O` (configuration not stated), the IC50 entry was “inactive”.

For `CCn1c(SCC(=O)Nc2cc(C)on2)nnc1-c1cccnc1`, the IC50 result is “inactive”.

With `O=C(CSc1nnnn1-c1ccccc1)Nc1ncc2c(n1)CC(c1ccco1)CC2=O` (configuration not stated), the IC50 result was “inactive”.

`COc1ccc2c(c1)c(=O)oc1cc(OCC(=O)N3CCC(C)CC3)ccc12`: the IC50 result was “inactive”.

For the molecule `O=C(COC(=O)c1c2c(nc3ccccc13)/C(=C\c1ccco1)CC2)NC1CCCC1`, the IC50 entry is “inactive”.

As for `COc1ccc(CCNC(=O)CN2CCCc3ccccc32)cc1OC`, the IC50 result is “inactive”.

Turning to `c1cncc(-c2csc(NCc3ccco3)n2)c1`, the IC50 result was “inactive”.

On to `Cc1ccc[n+](-c2[nH]c(=O)sc2/C=N/NC(=O)c2ccccc2[O-])c1`, for which the IC50 entry was “inactive”.

As for `O=C(O)C1Nc2c(C(=O)N3CCOCC3)cccc2C2C=CCC12` (configuration not stated), the IC50 result is “inactive”.

Consider `COc1ccc(OC)c(C2C(C(=O)Nc3ccc(F)cc3)=C(C)Nc3nc(CCCO)nn32)c1` (configuration not stated), for which the IC50 result is “inactive”.

Take `Cc1cccc(C)c1NC(=O)CSc1nnc(-c2ccco2)c(-c2ccco2)n1`: the IC50 entry is “inactive”.

As to `COC(=O)CCCC(=O)Nc1c(F)c(F)c(F)c(F)c1F`, the IC50 result was “inactive”.

Consider `COc1cc(CC(=O)OCC(=O)Nc2cccc([N+](=O)[O-])c2)cc(OC)c1OC`, for which the IC50 result was “inactive”.

As for `CC(C)CC(=O)Nc1nnc(-c2ccco2)s1`, the IC50 result was “inactive”.

For `COC(=O)C(C)Sc1nnc(Cc2cc(=O)[nH]c(=O)[nH]2)n1-c1cc(C)ccc1C` (configuration not stated), the IC50 result was “inactive”.

In the case of `CCN1CCN(C2=NC(=O)/C(=C/c3ccc(C)o3)S2)CC1`, the IC50 entry was “inactive”.

Consider `O=[N+]([O-])c1cc(CN2CCOCC2)c2cccnc2c1O`, for which the IC50 result is “inactive”.

Turning to `COc1ccccc1/C=C(/CC(=O)NCc1ccccc1)c1nc2ccccc2s1`, the IC50 result is “inactive”.

`CCN(C(=O)c1coc(=O)c(Br)c1)c1ccc2c(c1)OCO2`: the IC50 entry was “inactive”.

With `CCCCC(=O)NC(=S)Nc1cc(C(=O)O)ccc1Cl`, the IC50 result was “inactive”.

As to `CC1=C(C(=O)Nc2ccccc2F)C(c2ccsc2)C2=C(CC(c3ccccc3)CC2=O)N1` (configuration not stated), the IC50 result was “inactive”.

For `COc1cc(C(=O)NCC(c2ccco2)N2CCCC2)ccc1OCc1c(C)noc1C` (configuration not stated), the IC50 result is “inactive”.

Take `Cc1onc(-c2c(F)cccc2Cl)c1C(=O)Nc1nnc(C2CC2)s1`: the IC50 entry is “inactive”.

Take `CCOC(=O)c1cc(NC(=O)N2CCCc3ccccc32)c(C)nc1C`: the IC50 result was “inactive”.

As for `CCOc1ccc(Nc2nc3ccccc3n3nnnc23)cc1`, the IC50 result is “inactive”.

Consider `CCOC(=O)c1c(C)oc2c1c(C=NCc1ccccn1)c(O)c1ccccc12`, for which the IC50 entry was “inactive”.

For the molecule `CN1CCc2nc3ccc(Cl)cc3c(-c3ccccc3Cl)c2C1`, the IC50 result is “inactive”.

Take `O=C(Nc1ccc(F)cc1)C(c1ccccc1)N1CCN(S(=O)(=O)c2ccc3ccccc3c2)CC1` (configuration not stated): the IC50 entry was “inactive”.

With `CCOC(=O)C1CCCN(C(=O)c2ccc(CNc3c(N4CCC(C)CC4)c(=O)c3=O)cc2)C1` (configuration not stated), the IC50 entry is “inactive”.

On to `CC(C)OC(=O)c1cccc(C(=O)O)n1`, for which the IC50 result is “inactive”.

Turning to `CCOC(=O)Cn1nnnc1C(C(C)C)N(Cc1cc2c(C)cc(C)cc2[nH]c1=O)C1CCCC1` (configuration not stated), the IC50 result was “inactive”.

Take `O=C(Nc1ccn(-c2ccccc2)n1)c1ccccc1Br`: the IC50 result was “inactive”.

Regarding `O/N=C1\CCC\C1=C/c1ccco1`, the IC50 result is “inactive”.

As to `COc1ccccc1C1C=C(c2ccc(C)cc2)Nc2nnnn21` (configuration not stated), the IC50 result was “inactive”.

Regarding `COC(=O)COc1ccc(S(=O)(=O)Nc2cc(OC)ccc2OC)cc1`, the IC50 entry is “inactive”.

With `COc1ccc2ccccc2c1C1CC(=O)N2CN(Cc3ccco3)CSC2=C1C#N` (configuration not stated), the IC50 entry is “inactive”.

For `C/C(N)=C(/C#N)C(=O)CSc1nnc(NC(C)C)s1`, the IC50 result is “inactive”.

Turning to `c1cn2cc(CSC3CCCCC3)nc2s1`, the IC50 result is “inactive”.

`COC(=O)Cn1c(CCC(=O)O)ccc1-c1ccccc1`: the IC50 entry is “inactive”.

On to `Cc1ccccc1NC(=O)c1c(C)[nH]c(=S)c(C#N)c1-c1ccco1`, for which the IC50 result is “inactive”.

As to `O=C(O)C1Nc2c(Cl)cc(Cl)c(Cl)c2C2C=CCC12` (configuration not stated), the IC50 entry is “inactive”.

Regarding `COc1ccc(S(=O)(=O)Cc2ccc(C(=O)N3CCN(c4ccccc4)CC3)o2)cc1`, the IC50 entry was “inactive”.

As to `CC1(c2ccc3noc(-c4ccccc4)c3c2)OCCO1`, the IC50 entry is “inactive”.

As to `Cc1noc(/C=C/c2ccco2)c1S(=O)(=O)N1CCC(C(=O)N2c3ccccc3CC2C)CC1` (configuration not stated), the IC50 entry was “inactive”.

`CC1(C)OC(=O)C(=C2CCCN2)C(=O)O1`: the IC50 entry is “inactive”.

On to `CC(=O)c1cccc(NC(=O)CN2C(=O)NC3(CCCCCCC3)C2=O)c1`, for which the IC50 entry is “inactive”.

Consider `COc1ccc2[nH]c3c4c(ccc3c2c1)C(=O)C=CC4=O`, for which the IC50 result is “inactive”.

In the case of `COc1ccc(NC(=S)NCCc2ccccc2OC)c(OC)c1`, the IC50 result is “inactive”.

On to `CCC(c1nnnn1Cc1ccco1)N(Cc1ccccc1OC)Cc1cc2cc(C)ccc2[nH]c1=O` (configuration not stated), for which the IC50 result is “inactive”.

With `CC1(C)CCCN(C(=O)c2coc(=O)c(Br)c2)C1`, the IC50 entry was “inactive”.

As for `COc1ccc(-n2c(Cc3cccn3C)nnc2SCC(N)=O)cc1`, the IC50 entry is “inactive”.

As to `CSc1nc(NCCOCCO)c2sc3nc(-c4ccco4)c4c(c3c2n1)CCC4`, the IC50 entry was “inactive”.

With `CC(/C=N/n1c(-c2ccncc2)n[nH]c1=S)=C\c1ccco1`, the IC50 entry is “inactive”.

Turning to `Cc1oc(-c2ccc(Cl)cc2)cc1-c1nn2c(-c3ccoc3C)nnc2s1`, the IC50 entry is “inactive”.

`COC(=O)c1ccc(C)c(NC(=O)CCSc2ccccc2)c1`: the IC50 entry was “inactive”.

Take `O=C(O)c1ccc(Cl)c2c1C1C=CCC1C(c1ccccn1)N2` (configuration not stated): the IC50 result is “inactive”.

As for `CCOC(=O)C1CCN(C(c2cccs2)c2sc3nc(C)nn3c2O)CC1` (configuration not stated), the IC50 result is “inactive”.

Consider `O=C1NC(=S)N/C1=C/c1ccc(-c2c(Br)cc([N+](=O)[O-])cc2Br)o1`, for which the IC50 entry is “inactive”.

Consider `C=CCn1c(COc2ccc(F)cc2)nnc1SCC(=O)NC(=O)NCc1ccco1`, for which the IC50 result is “inactive”.

Turning to `O=C(Cc1ccccc1)NC(Nc1ccccc1)C(Cl)(Cl)Cl` (configuration not stated), the IC50 result is “inactive”.

On to `Cc1cc(C(=O)COC(=O)c2cc(O)c3ccccc3c2O)c(C)n1CC1CCCO1` (configuration not stated), for which the IC50 result was “inactive”.

As for `C=CCn1c(O)c(C(CC)=NCCN2CCOCC2)c(=O)[nH]c1=O`, the IC50 result was “inactive”.

On to `CCOC(=O)N1CCN(C(=O)c2ccc3c(SCC(=O)O)c4c(nc3c2)CCC4)CC1`, for which the IC50 result was “inactive”.

As for `CC(C)n1c(=NC(=O)c2ccco2)c(C#N)cc2c(=O)n3ccccc3cc21`, the IC50 result was “inactive”.

Take `c1ccc2c(c1)CCCN2Cc1nnc2n1CCCCC2`: the IC50 result was “inactive”.

As for `CC(C)c1ccc(/C=C/C(=O)N2CCc3ccccc3C2)cc1`, the IC50 entry is “inactive”.

With `O=C(NCc1ccccn1)c1coc(=O)c(Br)c1`, the IC50 entry is “inactive”.

For `O=[N+]([O-])c1c(NCCCO)cc(SCc2ccco2)c2nonc12`, the IC50 entry was “inactive”.

For the molecule `Cc1occc1-c1nnc(SCC(=O)N2CCN(c3ccccc3)CC2)n1C`, the IC50 entry is “inactive”.

On to `Cc1ccc(C)c(-n2c(Cc3cc(=O)[nH]c(=O)[nH]3)nnc2SC(C)C)c1`, for which the IC50 result was “inactive”.

Take `Cc1cc(C(=O)CCl)c(C)n1-c1c(C)n(C)n(-c2ccccc2)c1=O`: the IC50 result was “inactive”.

`O=C(N/N=C/c1cn(Cc2cccc(F)c2)c2ccccc12)c1cc(O)cc(O)c1`: the IC50 result is “inactive”.

Take `C=C(C)C(=O)Nc1cccc(C2=NOC3(C2)C[C@@H](C(N)=O)N(C(=O)CC(c2ccccc2)c2ccccc2)C3)c1` (some centres not stated): the IC50 entry is “inactive”.

For the molecule `COC(=O)c1ccc(COc2ccccc2/C=C(\C#N)C(=O)Nc2c(C)cc(C)cc2C)cc1`, the IC50 result was “inactive”.

With `C(=C\c1ccco1)/C=N/n1cnnc1`, the IC50 entry is “inactive”.

Regarding `CNc1ccccc(-c2ccc3cc4c(cc3n2)OCO4)c1=O`, the IC50 result is “inactive”.

Turning to `O=P(O)(CN1CCCCCC1)CN1CCCCCC1`, the IC50 entry was “inactive”.

In the case of `O=C(O)/C(=C/c1ccco1)NC(=O)c1ccccc1`, the IC50 result was “inactive”.

`CCOc1cc(N2CCOCC2)c(OCC)cc1NS(=O)(=O)c1ccc(Cl)s1`: the IC50 entry was “inactive”.

For `COc1ccc(-c2nc3oc4cc(OC)ccc4c(=O)c3c(=O)n2Cc2ccco2)cc1`, the IC50 entry was “inactive”.

For the molecule `CCOc1cc(CNc2ccc(O)cc2)ccc1OCc1ccc(Cl)cc1Cl`, the IC50 result was “inactive”.

Take `CC1CCCN(C(=O)CN2CCN(C(=O)c3ccco3)CC2)C1` (configuration not stated): the IC50 entry is “inactive”.

Take `C=CCOC(=O)C1=C(C)NC(SCC(=O)Nc2ccccc2)=C(C#N)C1c1ccco1` (configuration not stated): the IC50 entry is “inactive”.

As to `CCOc1ccc(-n2c(Cc3cc(=O)[nH]c(=O)[nH]3)nnc2SCC(=O)NC2CCCC2)cc1`, the IC50 result is “inactive”.

For the molecule `Cc1ccc(CCC(=O)Nc2ccc(S(N)(=O)=O)cc2)o1`, the IC50 entry is “inactive”.

For `CNC(=O)c1ccccc1NC(=O)c1ccc(C)c(S(=O)(=O)N2CCCCC2)c1`, the IC50 entry was “inactive”.

As for `COC(=O)C1=C(C)NC(=O)/C1=C\c1cc(C)n(-c2ccccc2C)c1C`, the IC50 result was “inactive”.

With `CN(CCc1ccccc1)C(=O)c1ccc(NC(=O)Cc2ccc(NC(=O)C3CCN(C(=O)CCc4ccccc4)CC3)cc2)cc1`, the IC50 result is “inactive”.

For `Oc1ccc2ccccc2c1C1Nc2cccc3cccc(c23)N1`, the IC50 result was “inactive”.

As for `O=C1C2C3CCCC3=C3CCCC3C2C(=O)N1c1ccccc1` (configuration not stated), the IC50 result is “inactive”.

For `CCOC(=O)c1sc2nc(CC(=O)OC)nc(NCc3ccco3)c2c1C`, the IC50 entry was “inactive”.

As to `CCOC(=O)C1=C(C)N=C2SC(C(=O)OC)=CC(=O)N2C1c1cc(OC)c(OC)c(OC)c1` (configuration not stated), the IC50 result is “inactive”.

For the molecule `Cc1cc(C)nc(N/N=C/C2=C(N3CCOCC3)C(=C\c3ccc(Cl)cc3)/CC2)n1`, the IC50 entry is “inactive”.

Consider `CCOc1ccc(-c2nnn(CC(=O)c3ccc4c(c3)OCCO4)n2)cc1OCC`, for which the IC50 result is “inactive”.

Regarding `CC(=O)Nc1ccc(NC(=O)C(C)OC(=O)CC23CC4CC(CC(Br)(C4)C2)C3)cc1` (configuration not stated), the IC50 entry is “inactive”.

As to `COc1cccc(CNC(=O)CCNS(=O)(=O)c2cccs2)c1`, the IC50 entry is “inactive”.

Take `O=C(/C=C/c1ccco1)NC(=S)Nc1ccccc1N1CCOCC1`: the IC50 result was “inactive”.

As to `CCC(C)(C)n1nnnc1C(c1ccc2ncccc2c1)N1CCN(c2ccc(O)cc2)CC1` (configuration not stated), the IC50 result was “inactive”.

In the case of `Cc1cc(NC(=O)CCNS(=O)(=O)c2cc(Br)cnc2N)ccc1Br`, the IC50 entry is “inactive”.

As for `CC(=O)Nc1ccc(S(=O)(=O)NCCSCc2ccco2)cc1`, the IC50 entry is “inactive”.

As to `CNc1c(C(=O)O)ccc2c1C(=O)c1ccccc1C2=O`, the IC50 entry is “inactive”.

On to `CC1=C(C#N)C(=O)N(C)C(C)(C)C1`, for which the IC50 result was “inactive”.

As to `O=C(O)Cc1ccc(N=Nc2c(O)c(C(=O)O)cc3ccccc23)cc1`, the IC50 result was “inactive”.

As for `CCOC(=O)/C=C1\SCC(=O)N1CC(=O)NC(C)c1ccc(F)cc1` (configuration not stated), the IC50 entry was “inactive”.

The values are drawn from PubChem BioAssay AID1117362 (Southern Research Institute, 2015).
